From ChEMBL document CHEMBL1157539, “Thousands of chemical starting points for antimalarial lead identification” (Nature, 2010) come the findings set out here.

“And” between values parts separate entries of the source, which are not always exact repeats. Equal values may be shown once.

What all share (assay type): functional
The test system of assay [1] is Plasmodium falciparum. Briefly: GSK_TCMDC: Inhibition of Plasmodium falciparum 3D7 in whole red blood cells, using parasite LDH activity as an index of growth. Test compounds present at 2uM.
Assay [2] relates to Plasmodium falciparum. Description: GSK_TCMDC: Inhibition of Plasmodium falciparum Dd2 in whole red blood cells, using parasite LDH activity as an index of growth. Test compounds present at 2uM.
The subject of a further assay is HepG2. Briefly: GSK_TCMDC: Percent inhibition of human HepG2 cell line. Test compounds present at 10uM.

Usually Inhibition stands for the change of the read-out against control, counted positive when it falls. A high value points to a response far below the control. Turning to `O=C(Cc1c(-c2ccccc2)[nH]c2ccccc12)NC1CCC(CN2CCC(c3c[nH]c4ccccc34)CC2)CC1` (centres undefined), the Inhibition is given as 100% with Plasmodium falciparum [1], 75% in the assay with Plasmodium falciparum [2] and 31% with HepG2.
As for `Oc1ccccc1CNCC(O)c1cccc(C(F)(F)F)c1` (centres undefined), the Inhibition in the assay on Plasmodium falciparum [1] is given as 100%; with Plasmodium falciparum [2], 97%; in the assay on HepG2, 1%.
The corresponding values for `O=C(NC1CCC(CN2CCC(c3c[nH]c4ccccc34)CC2)CC1)c1cn(Cc2ccccc2)c2ccccc12` (centres undefined) are 91%, 48% and 84%.
The corresponding values for `CCCc1cc([C@@H](O)[C@@H]2C[C@@H]3CCN2C[C@@H]3CC)c2ccccc2n1` are 100%, 57% and 9%.
The corresponding values for `O=C1COc2ccccc2N1CCN1CCC(NCc2ccc(-c3cccs3)cc2)CC1` are 87%, 18% and 37%.
With `CC(Cc1ccc(C2=CCNCC2)cc1)NCC(O)c1cccc(C(F)(F)F)c1.Cl` (centres undefined), the Inhibition in the assay on Plasmodium falciparum [1] was determined as 89%; with Plasmodium falciparum [2] it was 0%; with HepG2, 27%.
On the same counts, the results for `O=C(O)c1ccc2nc(-c3ccc(-c4ccccc4)cc3)n(C3CCN(Cc4ccc(-c5ncc[nH]5)cc4)CC3)c2c1` are 91%, 99% and 3%.
Consider `Cc1ccc(CC(C)NCC(O)c2cccc(C(F)(F)F)c2)cc1.Cl` (centres undefined), for which the Inhibition in the assay on Plasmodium falciparum [1] is on record as 99%; in the assay with Plasmodium falciparum [2], 97%; in the assay with HepG2 it was 6%.
The corresponding values for `CC[C@H]1CN2CC[C@H]1C[C@H]2[C@H](O)c1cc(-c2ccc3ccccc3c2)nc2ccc(OC)cc12.Cl` are 99%, 99% and 49%.
As to `COc1cc(/C=C/C(=O)NC2CCC(CN3CCC(c4c[nH]c5ccccc45)CC3)CC2)ccc1O` (centres undefined), the Inhibition with Plasmodium falciparum [1] is 98% and 99%; in the assay with Plasmodium falciparum [2], 45% and 44%; with HepG2, 11% and 19%.
As to `Cc1[nH]c2ccc(NS(C)(=O)=O)cc2c1C1CCN(CC2CCN(C(=O)/C=C/c3ccc(Cl)c(Cl)c3)CC2)CC1`, the values for the Inhibition in the assay on Plasmodium falciparum [1], with Plasmodium falciparum [2] and with HepG2 were 99%, 83% and 15%, respectively.
On the same counts, the results for `COC(=O)c1ccc(CC(C)NCC(O)c2cccc(OCc3ccccc3)c2)cc1.Cl` (centres undefined) are 86%, 37% and 11%.
On the same counts, the results for `CC[C@H]1CN2CC[C@@H]1C[C@H]2[C@H](O)c1cc(-c2c(C)noc2C)nc2ccc(OC)cc12.Cl` are 100%, 98% and 4%.
As for `O=c1n[n+](C2CCCCC2)[n-]o1`, the Inhibition in the assay with Plasmodium falciparum [1] stood at 91%; with Plasmodium falciparum [2], 82%; with HepG2 it was 0%.
On the same counts, the results for `Cc1cc(N(C)C2CCN(C)CC2)nc(Nc2ccc(Br)cc2)n1` are 100%, 92% and 0%.
Take `O=C(/C=C/c1cccc(Cl)c1)NC1CCC(CN2CCC(c3c[nH]c4ccccc34)CC2)CC1` (centres undefined): the Inhibition with Plasmodium falciparum [1] is 100%; with Plasmodium falciparum [2], 82% and 55%; in the assay on HepG2, 35% and 42%.
On to `O=C(NC1CCC(CN2CCC(c3c[nH]c4ccccc34)CC2)CC1)c1cc2ccccc2o1` (centres undefined), for which the Inhibition in the assay on Plasmodium falciparum [1] was found to be 94%; with Plasmodium falciparum [2], 14%; in the assay on HepG2 it was 34%.
On the same counts, the results for `CCN1CCC2(c3cccc(OC)c3)Cc3nc4ccccc4c(-c4ccccc4)c3CC2C1` (centres undefined) are 99%, 98% and 0%.
The corresponding values for `NC(=O)CN1CC=C(c2c[nH]c3ccc(Br)cc23)CC1` are 83%, 0% and 30%.
The corresponding values for `CC(Cc1ccc(-c2nc3ccccc3[nH]2)cc1)NCC(O)c1cccc(C(F)(F)F)c1` (centres undefined) are 97%, 90% and 33%.
Regarding `COc1ccc(CC(C)NCC(O)c2cccc(Cl)c2)cc1C` (centres undefined), the values for the Inhibition in the assay on Plasmodium falciparum [1], with Plasmodium falciparum [2] and with HepG2 were 89%, 78% and 11%, respectively.
With `Cl.N[C@@H](CCN1CCC(c2cccc(O)c2)CC1)Cc1ccc(F)c(F)c1`, the Inhibition in the assay with Plasmodium falciparum [1] worked out at 92%; with Plasmodium falciparum [2], 0%; in the assay on HepG2, 25%.
On the same counts, the results for `O=C(/C=C/c1ccccc1Cl)NC1CCC(CN2C3CCC2CC(c2c[nH]c4ccccc24)C3)CC1` (centres undefined) are 100%, 98% and 56%.
As for `O=C(Nc1ccccc1Cl)NC1CCC(CN2CCC(c3c[nH]c4ccccc34)CC2)CC1` (centres undefined), the Inhibition is 100% and 98% in the assay with Plasmodium falciparum [1]; 34% and 31% in the assay with Plasmodium falciparum [2]; 32% and 37% in the assay with HepG2.
In the case of `O=C(/C=C/c1ccc(Cl)c(Cl)c1)NCC1CCC(CN2CCC(c3c[nH]c4ccccc34)CC2)CC1` (centres undefined), the Inhibition was 100% with Plasmodium falciparum [1], 93% in the assay on Plasmodium falciparum [2] and 54% in the assay on HepG2.
On the same counts, the results for `O=C(/C=C/c1cc(C(F)(F)F)ccc1F)N1CCC(CN2CCC(c3c[nH]c4ccccc34)CC2)CC1` are 96%, 14% and 22%.
In the case of `COC(=O)/C=C/c1ccc(CC(C)NCC(O)c2cccc(C(F)(F)F)c2)cc1.Cl` (centres undefined), the Inhibition with Plasmodium falciparum [1] was 97%; in the assay on Plasmodium falciparum [2] it was 93%; in the assay with HepG2 it was 41%.
The corresponding values for `CC[C@H]1CN2CC[C@@H]1C[C@H]2[C@H](O)c1cc(N2CCOCC2)nc2ccc(OC)cc12` are 99%, 99% and 10%.
